In publication PMC4336329 (PLoS ONE, 2015):
About 14,000 (4.5%) of roughly 310,000 compounds showed an effect of 50% or more. The effect is printed as a negative number. The list comes from a sample in which strong results are over-represented; it also holds similar structures and randomly drawn compounds.

What follows are compounds tested against human ether-à-go-go-related gene (hERG) potassium channel (human, UniProt Q12809) (assay: primary screen, population patch clamp on CHO cells stably expressing hERG; higher = less effect of the substance).
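Also: peak tail current of the secondary pulse compared with the same well before compound.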

Chain of human ether-à-go-go-related gene (hERG) potassium channel (Q12809 whole entry, looked up): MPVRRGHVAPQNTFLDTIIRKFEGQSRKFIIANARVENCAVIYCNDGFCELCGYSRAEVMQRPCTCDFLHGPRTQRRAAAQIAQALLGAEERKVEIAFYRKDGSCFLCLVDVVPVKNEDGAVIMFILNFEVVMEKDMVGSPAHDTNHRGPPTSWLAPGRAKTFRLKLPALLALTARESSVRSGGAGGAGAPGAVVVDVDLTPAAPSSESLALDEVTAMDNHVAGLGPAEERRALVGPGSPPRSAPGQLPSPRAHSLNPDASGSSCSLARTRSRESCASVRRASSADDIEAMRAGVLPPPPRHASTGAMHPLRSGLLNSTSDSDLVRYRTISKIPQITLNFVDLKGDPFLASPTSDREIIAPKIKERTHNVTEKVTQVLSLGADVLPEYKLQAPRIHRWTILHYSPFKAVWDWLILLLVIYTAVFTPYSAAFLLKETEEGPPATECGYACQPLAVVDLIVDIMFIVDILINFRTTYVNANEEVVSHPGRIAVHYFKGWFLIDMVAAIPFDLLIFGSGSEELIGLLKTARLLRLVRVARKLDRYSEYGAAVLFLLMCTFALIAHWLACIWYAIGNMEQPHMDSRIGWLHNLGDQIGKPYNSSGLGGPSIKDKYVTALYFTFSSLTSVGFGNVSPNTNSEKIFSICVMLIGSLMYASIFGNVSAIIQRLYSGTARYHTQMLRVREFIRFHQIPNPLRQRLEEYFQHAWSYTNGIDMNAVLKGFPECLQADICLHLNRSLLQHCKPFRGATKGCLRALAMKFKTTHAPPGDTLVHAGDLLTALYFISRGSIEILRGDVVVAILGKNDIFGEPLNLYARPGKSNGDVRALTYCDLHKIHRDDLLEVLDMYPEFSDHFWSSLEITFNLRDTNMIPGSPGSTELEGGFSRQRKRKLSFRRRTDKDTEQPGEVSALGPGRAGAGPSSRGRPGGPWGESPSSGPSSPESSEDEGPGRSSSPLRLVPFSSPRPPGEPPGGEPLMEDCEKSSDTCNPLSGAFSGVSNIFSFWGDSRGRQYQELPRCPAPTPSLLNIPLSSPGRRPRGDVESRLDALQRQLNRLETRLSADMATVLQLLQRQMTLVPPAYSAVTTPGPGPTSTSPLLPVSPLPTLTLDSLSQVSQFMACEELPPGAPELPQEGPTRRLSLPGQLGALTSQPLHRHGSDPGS

Row | Compound | hERG current change (%, negative = inhibition) at 10uM [%]
1 | COc1ccc(/C=N/n2cnc3c([nH]c4ccccc43)c2=O)cc1COc1ccccn1 | -8.67
2 | CCCCN(CCCNC(=O)C1CCN(S(=O)(=O)N2CCOCC2)CC1)c1ccccc1 | -48.8
3 | CCN(CC)CCN(Cc1cc2cc3c(cc2[nH]c1=O)OCO3)C(=S)NCC(C)C | -55.1
4 | COc1ccc2cc3cc(C(=O)NCc4ccccn4)oc3nc2c1 | 12.1
5 | CC(=O)O[C@H]1CC[C@H]2[C@@H]3CCc4cc(O)ccc4[C@H]3CC[C@]12C | -5.79
6 | CC(=O)OCN(C#N)c1nc(N(C)C)nc(N(C)C)n1 | 5.8
7 | Cc1cc(OCCCC(=O)NCCN2C(=O)S/C(=C\c3cccnc3)C2=O)ccc1Cl | -6.35
8 | COc1ccc(OCC(=O)Nc2ccc(S(=O)(=O)N3CCCCC3)cc2)cc1 | -20.2
9 | COc1ccc(C(=O)C[n+]2cccc3cc(OC)ccc32)cc1.[Br-] | 6.04
10 | COc1ccc(CCNC(=O)c2ccccc2C(=O)NCCc2ccc(OC)c(OC)c2)cc1OC | 3.48
11 | CC(C)N1CCC(N2CCN(Cc3nc4ccccc4s3)CC2CCO)CC1 (stereo not shown) | -33.4
12 | COc1ccc(C(=O)C2CCCN(Cc3c[nH]c4ccccc34)C2)c(OC)c1 (stereo not shown) | -70.8
13 | CCCC(=O)Nc1sc2c(c1C#N)CCCCC2 | -50.6
14 | CCOC(=O)C1=C(C)N(CC(C)C)C(=O)/C1=C\c1ccc(OCC(=O)Nc2ccccc2)cc1 | -9.9
15 | COc1ccc(C(=O)Nc2nc3ccccc3s2)cc1OC | -65.8
16 | O=C(CN1C(=O)NC2(CCCCCCC2)C1=O)NCc1cccs1 | 7.8
17 | O=C(Nc1ccc2oc(=O)ccc2c1)c1ccc(-c2ccc(Cl)cc2)o1 | 3.37
18 | CCOC(=O)C1=C(N)OC2=C(C(=O)CC(C)(C)C2)C1c1ccc(C)s1 (stereo not shown) | -42.3
19 | CCCCC(=O)NC(=S)Nc1ccc(NC(=O)C(C)C)c(OC)c1 | 21.2
20 | CCCC(C)NC(=O)c1nc(-c2ccccc2)n(-c2ccccc2)n1 (stereo not shown) | -55.7
21 | COc1ccc(CCN2CC(C(=O)N(C)Cc3cccnc3)CC2=O)cc1OC (stereo not shown) | 8.53
22 | COc1ccc(S(=O)(=O)N2CCN3CCCC3C2)cc1 (stereo not shown) | 22.7
23 | CC1CCCCN1CC(=O)NC(=O)NCc1ccccc1 (stereo not shown) | 16.8
24 | CC1CCc2ccccc2N1C(=N)N(C)C.Cl (stereo not shown) | 3.44
25 | CCOC(=O)N1CCN(c2ccc(F)cc2[N+](=O)[O-])CC1 | -10.5
26 | Cc1cc(Cl)ccc1C(=O)C1CCCN(C(=O)c2nonc2C)C1 (stereo not shown) | -26.3
27 | C/C(=N\NC(=S)NC1CCCCC1)c1c(F)cccc1F | -35

Row | Compound | hERG current change (%, negative = inhibition) at 10uM [%]
28 | O=[N+]([O-])c1ccc2c(c1)nc1n2CCN(c2ccccc2)C1 | -26.1
29 | Cc1ccc(-c2nc3ccc(NS(=O)(=O)c4ccccc4)cc3[nH]2)o1 | -47.3
30 | OCCC1CN(Cc2cnc(-c3ccc(Cl)cc3)nc2)CCN1C1CCCC1 (stereo not shown) | -73.5
31 | O=C(c1ccc(Br)o1)N1CCN(c2ccccn2)CC1 | -19.3
32 | Cc1ccc(CNC(=O)c2ccc(CS(=O)Cc3cccc(Cl)c3)o2)cc1 (stereo not shown) | -21.5
33 | O=C(Nc1cccc(C(F)(F)F)c1)c1cccnc1N1CCCC1 | 13.2
34 | CCOC(=O)C1=C(c2ccccc2)Nc2ncnn2C1c1ccccn1 (stereo not shown) | 13.6
35 | CN(CC(=O)NCc1ccc(F)cc1)Cc1ccc(Br)cc1 | -35.5
36 | O=C(O)/C=C\C(=O)O.OCCN1CCN(C2CCC(c3ccc(F)cc3)c3ccc(F)cc32)CC1 (stereo not shown) | -44.5
37 | c1ccc(-c2nc(N3CCCCCC3)c3ccccc3n2)nc1 | -77.5
38 | Cn1c(=O)c2c(nc(CN3CCOCC3)n2CCc2ccccc2)n(C)c1=O | 7.53
39 | C/C(=N\NC(=O)c1ccccc1O)c1ccc(Br)s1 | 11
40 | Nc1nc(N2CCN(Cc3ccccc3)CC2)n[nH]1 | 24.7
41 | O=C(CCCc1nc2ccccc2s1)NCc1ccccc1F | -20.2
42 | Cc1cc(C)cc(Oc2c(C(F)(F)F)oc3cc(OCC(=O)O)ccc3c2=O)c1 | 4.25
43 | O=C(CN1CCN(S(=O)(=O)N2CCCCCC2)CC1)Nc1cc(Cl)ccc1Cl | 7.48
44 | O=C(CCC(=O)OCC(=O)c1ccccc1)Nc1cccc(Cl)c1 | 21.5
45 | Cc1ccccc1OCCNc1cc(N2CCCCC2)ccc1[N+](=O)[O-] | -17.2
46 | O=C(O)CCC(=O)NNC(=O)COc1cccc(Cl)c1 | 2.84
47 | ClCCCc1cn(C[C@H]2CC[C@@H]([C@@H]3CC[C@H](Cn4cc(CCCCl)nn4)O3)O2)nn1 | -33.6
48 | COCc1c(C(=O)OCC(=O)NCCc2ccc(S(N)(=O)=O)cc2)oc2ccccc12 | -0.489
49 | CCCCCN(C(=O)CCC(=O)OCc1ccccc1Cl)c1c(N)n(CCCC)c(=O)[nH]c1=O | -49.8
50 | CC(C)C(=O)N(Nc1nc2ccccc2s1)C(=O)C(C)C | -0.224
51 | Cc1ccccc1C1c2[nH]c3ccccc3c2CCN1C(=O)c1ccc(=O)n(C)n1 (stereo not shown) | -10.6
52 | N#CCC(=O)Nc1ccc(C(=O)OCC(=O)c2ccc3c(c2)OCCO3)cc1 | 10.5
53 | O=C(CC1C(=O)NCCN1CC1CCCCC1)NCCc1ccc(F)cc1 (stereo not shown) | -51.6
54 | Cc1ccc(OCC(=O)N(Cc2nnc(-c3ccccc3Cl)o2)C2CC2)cc1C | -44.1

Row | Compound | hERG current change (%, negative = inhibition) at 10uM [%]
55 | O=C(Cc1ccc(-n2c(=O)c3ccccc3n(Cc3ccccc3Cl)c2=O)cc1)NCC1CCCO1 (stereo not shown) | -1.93
56 | CC(=O)c1ccc(S(=O)(=O)Nc2cc3c(cc2C(C)=O)OCO3)cc1 | 21.2
57 | CCN(CC(=O)NCc1cccs1)S(=O)(=O)c1ccc(C(C)C)cc1 | -53.3
58 | CC1(C)CC2(CC(c3ccccc3)Oc3cc(O)ccc32)NC(=S)N1 (stereo not shown) | -1.82
59 | c1ccc(-c2nnc(C(c3ccccc3)c3ccccc3)o2)cc1 | 6.86
60 | COc1ccc(N2CCN(C(=O)C3CCN(S(=O)(=O)c4c(C)noc4/C=C/N(C)C)CC3)CC2)cc1 | -53.8
61 | CCOc1ccc(C2c3[nH]c4ccccc4c3CCN2Cc2cn(CC)nc2C)cc1 (stereo not shown) | -63.6
62 | O=C(c1ccccc1)c1cc([N+](=O)[O-])ccc1N1CCCC1 | -12
63 | Cl.O=C(OCC1CCCN2CCCCC12)c1ccc2c(c1)OCO2 (stereo not shown) | -22.8
64 | CCc1ccc(CN2CCC(n3nccc3NC(=O)c3ccc4c(c3)OCO4)CC2)cc1 | -72
65 | CCn1c(=O)c(C(=O)CC#N)c(N)n(Cc2ccccc2)c1=O | -4.73
66 | COc1ccc(N2CC(O)(c3ccc(C)cc3)[N+]3=C2CCCC3)cc1.[Br-] (stereo not shown) | -38.9
67 | O=C(COC(=O)Cc1cccc(C(F)(F)F)c1)NCC1CCCO1 (stereo not shown) | 1.46
68 | CC(C)c1ccc(NC(=O)COC(=O)c2cc(=O)[nH]c3ccccc23)cc1 | -8.12
69 | COc1ccc(N2CCN(Cc3nc4c(c(=O)n(C)c(=O)n4C)n3CCc3ccccc3)CC2)cc1 | 13.5
70 | COc1ccc(S(=O)(=O)N2CCCCC2)cc1NC(=O)CN(Cc1ccco1)Cc1ccco1 | -23.7
71 | COc1ccc(-c2[nH]ncc2CN2CCCC(C(=O)c3cccc(OC)c3)C2)cc1 (stereo not shown) | -67.3
72 | CCN1CCc2c(sc(NC(=O)CN3C(=O)c4ccccc4C3=O)c2C(N)=O)C1.Cl | -36.6
73 | Cc1ccc(C(=O)Nc2ccc3c(c2)OCO3)cc1S(=O)(=O)N1CCCCC1 | -18.8
74 | O=C(Cc1ccc(Cl)c(Cl)c1)N/N=C/c1cccnc1 | -40
75 | O=C(Nc1ccccc1)C1CCN(S(=O)(=O)c2cccs2)CC1 | -16.4
76 | CCc1ccc(C(=O)COC(=O)CNC(=O)COc2ccccc2)cc1 | -57.4
77 | Cc1sc2ncn(CC(=O)NCCCC(=O)N3CCN(c4ccccc4F)CC3)c(=O)c2c1C | -20.9
78 | Cc1ccc(S(=O)(=O)N2CCN(C(=O)c3ccc(-n4cncn4)c([N+](=O)[O-])c3)CC2)cc1 | -52.5
79 | O=C(CN1CCN(Cc2ccccc2)CC1)N/N=C/c1cccnc1 | -12.8
